From PubChem BioAssay (NCI)
Values joined by “and” are separate entries in the source; they are usually repeats but may differ in a detail not shown here. Identical values can stand only once. Compounds without any hit were thinned out: in the full panel of roughly 83,000, 20% have a hit.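 Assay: single dose, 48 h. Readout: percent growth (0 = no net growth; negative = cell death). Active: <10.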 Unmarked numbers belong to inactive results. Active and inactive are the calls of the source.

The compounds below were run on MDA-MB-468 breast (assay: NCI-60 one-dose screen, 48 h (100 = growth as untreated, 0 = no growth, -100 = all killed)). Settings: 10 µM unless noted.

| SMILES | growth |
| --- | --- |
| CCOC(=O)NCCc1nc2c([nH]1)c(=O)n(C)c(=O)n2C | 112% |
| O=C(c1ccc(Cl)cc1)N1CCCCC1 | 101% |
| O=[N+]([O-])c1cccc(/C=N/NC(=S)NC23CC4CC(CC(C4)C2)C3)c1 | 82.1% |
| COc1ccccc1N1CCN(C2=C(Cl)C(=O)c3ncccc3C2=O)CC1 | -55.3% (active) |
| CCN(CC)CCn1c2ccc(O)cc2c2sc3cc(OC)ccc3c(=O)c21 | 33.8% |
| COc1ccc2cn3c4ccc(O)cc4[nH]c(=O)c3c2c1 | -11.9% (active) |
| O=C(O)c1cccc([N+](=O)[O-])c1 | 109% |
| Nc1c(CNCc2nnn(Cc3ccccc3)c2N)nnn1Cc1ccccc1 | 100% |
| C1=CC(c2nn3c(-c4ccccc4)nnc3s2)=Cc2ccccc2O1 | 44.9% |
| CC/C(=C/c1c(O)cccc1OC)c1ccc2c(OC)cccc2[o+]1 | 95.1% |
| NNC(=O)CCCCl | 96% |
| CCCCCc1ccc(S(=O)(=O)Nc2cccc(-c3csc(NC(=O)CNCCN(C)C)n3)c2)cc1 | 82.9% |
| Cn1cc(-c2nnc(N)nc2-c2c[nH]c3ccc(F)cc23)c2cc(Br)ccc21 | -33.4% (active) |
| COc1ccc2[nH]c(O)c(N=NC(=O)c3oc4ccccc4c3C)c2c1 | 19.9% |
| c1ccc2cc(Cn3c(-c4ccc5ccccc5c4)[n+](Cc4ccc5ccccc5c4)c4ccccc43)ccc2c1 | -42.9% (active) |
| Cc1nc(Nc2ccc(F)c(Cl)c2)sc1C(=O)O | -1.67% (active) |
| COc1cc(NC(C)CCCNC(=O)CCC(=O)NCCCNCCCCCCCCNCCCNC(=O)CCC(=O)NCCCC(C)Nc2cc(OC)cc3cccnc23)c2ncccc2c1 (stereo not given) | 16.8% |
| O=c1[nH]ccc2nc(N3CCC(O)CC3)nc(Nc3ccc(N4CCOCC4)cc3)c12 | 159% |
| O=C(NN=C1CCCCC1)C(=O)NN=C1CCCCC1 | 113% |
| FC(F)(F)c1ccccc1-c1cn2c(ccc3ccccc32)n1 | 105% |

| SMILES | growth |
| --- | --- |
| N#Cc1c(-c2ccccc2)cc(-c2ccccc2)n(CCCCCC(=O)Nc2ccccc2N)c1=O | 62.8% |
| NS(=O)(=O)c1ccc(N=Nc2c(O)n(Cc3ccccc3)c3ccc(Cl)cc23)cc1 | 83.3% |
| CN(Cc1cc(Cl)cc(Cl)c1O)Cc1cc(Cl)cc(Cl)c1O | 36.5% |
| O=C(CSc1nc2sc3c(c2c(=O)n1Cc1ccccc1)CCCC3)N1CCN(c2ccccc2)CC1 | 106% |
| COc1cc(OC)c(/C=C/C(=O)c2ccc(Nc3ncnc4ccccc34)cc2)c(OC)c1 | -34.8% (active) |
| C(=C\c1ccccc1)/CN1CCN(C(c2ccccc2)c2ccccc2)CC1 | 89.6% |
| O=C(Nc1ncc([N+](=O)[O-])s1)c1cccc([N+](=O)[O-])c1 | 28.1% |
| CC(C)=CCC[C@](C)(O)[C@H]1CC[C@]2(C)[C@@H]1CC[C@@H]1[C@@]3(C)C/C(=C/c4ccccc4)C(=O)C(C)(C)[C@@H]3CC[C@]12C | 94.7% |
| Cc1n(Cc2ccc3ccccc3c2)c(Cl)c(Cl)[n+]1Cc1ccc2ccccc2c1 | -19.5% (active) |
| C=C1CCC2C3(C)COC(c4ccccc4)OC3CCC2(C)C1C/C=C1/C(=O)OCC1OC(C)=O (stereo not given) | 53% |
| O=C1C=CC(n2cc(F)c(=O)[nH]c2=O)O1 (stereo not given) | 85.3% |
| COc1ccc(-c2csc(NC(=O)CN3CCN(c4cc5c(cc4F)c(=O)c(C(=O)O)cn5C4CC4)CC3)n2)cc1 | -0.675% (active) |
| O=C(CCCCCCNC(=O)C(O)(O)C(F)(F)F)Nc1nc2ccccc2s1 | -12.8% (active) |
| COc1cc(C2CC(=O)Nc3c2c(C)nn3-c2nc3ccccc3[nH]2)cc(OC)c1OC (stereo not given) | 96.9% |
| Nc1ccc(C2=NN(C(=O)c3cc(-c4ccc(Cl)cc4)nc4ccccc34)C(c3ccc(Cl)cc3)C2)cc1 (stereo not given) | 7.85% (active) |
| O=C(O)C1[S][Sb]([CH](C(=O)O)[CH](C(=O)O)[Sb]2[S]C(C(=O)O)C(C(=O)O)[S]2)[S]C1C(=O)O (stereo not given) | 81.6% |
| CN(C)CCC(=O)c1ccc(O)cc1 | 107% |
| CC(Cc1ccco1)C(=O)NC(N)=O (stereo not given) | 95.7% |
| N#Cc1ccc(/C=C/C(=O)c2ccccc2)cc1 | 43.5% and 48.9% |
| CCCCCCCCCCCC(=O)NCCC[N+](C)(C)CC(=O)[O-] | 86.9% |
